# Experimental data published in PubChem BioAssay (NCATS).
# Results filed as inconclusive are left out. A number with no mark means an inactive call. The source made the active and inactive calls. The call rests on the fitted dose curve; in most records, active means well fitted cell-killing curve with a large enough effect; inconclusive means small, poorly fitted or top-dose-only effect; inactive means no such curve, though single readings can be large or run the other way.
# Assay: qHTS of pediatric cancer cell lines to identify multiple opportunities for drug repurposing: Primary screen for LAN-5 cells (AID 1347100)
# Conditions: LAN-5 neuroblastoma viability, CellTiter-Glo luminescence, 48 h; series mostly up to 46 µM; activity change, negative = cytotoxic: at the top concentration
# From the text: Drug repurposing or repositioning has been offered as a strategy for drug development in oncology programs. This approach has special potential for childhood cancers and other rare or orphan diseases, where the expected return on new drug development has been a disincentive to pharmaceuticals.
# In this project we exploit the poly-pharmacology of drugs to discover new indications via phenotypic screening of a panel of 19 well-characterized cell lines derived from solid tumors seen in children and adolescents. The goal is to identify approved drugs with previously unrecognized anticancer properties that has the potential to reveal new mechanisms and biological processes involved in carcinogenesis or drug resistance. We employed a titration-based paradigm (quantitative high-throughput screening or qHTS), where all compounds were tested at multiple concentrations for their effect on cell viability. Concentration-response curves (CRCs) were derived directly from the primary screen, and both potency and efficacy values were used to identify compounds with robust bioactivity profiles. We screened the NIH Chemical Genomics Center (NCGC) Pharmaceutical Collection (NPC) and Mechanism Interrogation Plate (MIPE) small molecule collections of approved and investigational compounds against these cell lines; and measured metabolically active cells after 48 hours of compound treatment as a proxy for cell viability.
# Assay Submitter: Nathalia J. Martinez, National Center for Advancing Translational Sciences, National Institutes of Health, Rockville, MD, USA; email: natalia.martinez@nih.gov
# [1] Shen, M et al. Quantitative high-throughput phenotypic screening of pediatric cancer cell lines identifies multiple opportunities for drug repurposing. Oncotarget 2017 Dec 19;9(4):4758-4772. PMID 29435139.
# The cells were obtained from University of North Carolina (UNC), Pediatric Preclinical Testing Program (PPT), and Coriell Institute (CI).
# qHTS cell viability assay:
# Cells were assayed in growth media at a density of 500-1,000 cells/well. Five microliters of cells were dispensed into 1,536-well, white, solid-bottom, TC-treated plates (Greiner Bio One) using a multidrop dispenser and incubated at 37 degrees C, 5% CO2, under a humidified atmosphere for 5 hours. Twenty-three nanoliters of compounds and controls (neutral control DMSO or positive control bortezomib at final concentration of 2.3 µM) were subsequently transferred by Kalypsys pintool. For primary screens, the MIPE collection was tested at 11-point dilutions (final concentrations range from 0.78 nM to 46 µM) and the NPC collection at 8-point dilutions (final concentrations range from 0.59 nM to 46 µM). Compounds tested in follow-up screens were assayed at 11-point dilutions. Cells were incubated for 48 hours, followed by addition of 3 µL of CellTiter-Glo (Promega). After a 15 min incubation at room temperature, samples were analyzed for luminescence intensity using a ViewLux High-throughput CCD imager equipped with clear filters.
# Potency means the concentration at half of the fitted maximal effect.
SMILES,"activity change, negative = cytotoxic",Potency
CCCCC1C(=O)NC(=O)N(C2CCCCC2)C1=O (stereo not given),2.54%,–
Clc1ccc(C(OCCN2CCCCC2)c2ccccc2)cc1 (stereo not given),-34.8%,–
CCC(=O)OC1(c2ccccc2)CCN(C)CC1,-13% [at 92.7 µM],–
CCOC(=O)NC(C)(C)Cc1ccc(Cl)cc1,2.52%,–
COc1cc(CC(C)N)cc2c1OCO2 (stereo not given),-7.02% [at 92.7 µM],–
COc1ccc2c3c1O[C@H]1[C@@H](O)C=C[C@H]4[C@@H](C2)N(C)CC[C@@]341,–,33.7 µM (active)
COc1ccc2c(C(=O)c3ccc(Cl)cc3)c(C)n(CC(=O)O)c2c1,0.48%,–
CCOC(=O)C1(c2ccccc2)CCN(CCc2ccc(N)cc2)CC1,-5.65%,–
CC[n+]1c(-c2ccccc2)c2cc(N)ccc2c2ccc(N)cc21,–,0.944 µM (active)
NC(=O)OCCCc1ccccc1,13.5%,–
CC(C)(C)OC(=O)c1ncn2c1[C@@H]1CCCN1C(=O)c1c(Br)cccc1-2,-7.73%,–
C=CCN1CC[C@]23CCCC[C@H]2[C@H]1Cc1ccc(O)cc13,5.43%,–
CCC1(CC)C(=O)NC(=O)NC1=O,-1.92%,–
CN1C2CCC(C)(C)C1CC(OC(=O)C(O)(c1cccs1)c1cccs1)C2 (stereo not given),-5.75%,–
Cc1ccc(N=CN(C)C=Nc2ccc(C)cc2C)c(C)c1,11.1%,–
C[C@@H]1CC[C@H]2[C@@H](C)C(=O)O[C@@H]3O[C@@]4(C)CC[C@@H]1[C@]32OO4,-4.71%,–
CN1CCc2cc(Cl)c(O)cc2[C@H]2c3ccccc3CC[C@@H]21,-6.63%,–
CCOC(=O)C(c1c(O)c2ccccc2oc1=O)c1c(O)c2ccccc2oc1=O,11.1%,–
CN(C)CCc1c[nH]c2cccc(O)c12,–,38.2 µM (active)
CC(C)=C[C@@H]1[C@@H](C(=O)OCc2coc(Cc3ccccc3)c2)C1(C)C,-2.79%,–

SMILES,"activity change, negative = cytotoxic",Potency
CCCC[N+]1(C)[C@@H]2CC(OC(=O)[C@H](CO)c3ccccc3)C[C@H]1[C@@H]1O[C@@H]12 (stereo not given in full),10.9%,–
COP(=O)(OC)OC=C(Cl)Cl,25.3%,–
O=c1[nH]c2cc(Cl)ccc2n1C1CCNCC1,17%,–
C[N+](C)(C)CCOC(=O)C(O)(c1ccccc1)c1ccccc1,-4.54%,–
CCNc1nc(Cl)nc(NCC)n1,-8.57%,–
CCCN(CCC)CCc1c[nH]c2ccccc12,-22.1% [at 92.7 µM],–
C=CC[C@]1(O)CC[C@H]2[C@@H]3CCC4=CC(=O)CCC4=C3C=C[C@@]21C,-4.5%,–
CN(C)CCc1c[nH]c2ccc(O)cc12,0.338% [at 92.7 µM],–
CCN(CC)CCOC(=O)C(C)(c1ccccc1)c1ccccc1,-13%,–
C#C[C@]1(O)C=C[C@H]2[C@@H]3CCC4=CC(=O)CC[C@@H]4[C@H]3CC[C@@]21CC,6.09%,–
C[C@]12CC[C@H](O)CC1=CC[C@@H]1[C@@H]2CC[C@]2(C)C(=O)CC[C@@H]12,-3.79%,–
OC(O)C(Cl)(Cl)Cl,-1.76%,–
O=C(CBr)Nc1ccc(Cl)cc1C(=O)c1ccccc1F,13%,–
ClC1=C(Cl)C2(Cl)C(CBr)CC1(Cl)C2(Cl)Cl (stereo not given),-1.34%,–
C[N+]1(C)[C@@H]2CC[C@H]1CC(OC(=O)C(CO)c1ccccc1)C2 (stereo not given in full),-6.54%,–
NC(=O)CN1CCCC1=O,8.52%,–
Cc1nnc2n1-c1sc(CCc3ccc(CC(C)C)cc3)cc1C(c1ccccc1Cl)=NC2C (stereo not given),–,23.7 µM (active)
Cc1nc2ccccc2c(=O)n1-c1ccccc1Cl,-8.89% [at 92.7 µM],–
CN(C)C(=O)Oc1cc(OC(=O)N(C)C)cc(C(O)CNC(C)(C)C)c1 (stereo not given),-5.97%,–
COP(=O)(OC)C(O)C(Cl)(Cl)Cl (stereo not given),1.27%,–
